From PubChem BioAssay (NCI) come the findings set out here.

This is part of a sample that, as a whole, favours compounds with a hit. Of some 83,000 tested, about 20% had one in any assay.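 Negative percent growth values reflect cell death: -40 means 40% of the cells present at the start died, and -100 means all died.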 A number with no mark means an inactive call. Active and inactive are the calls of the source. Rule for the calls: active = growth percent below 10; inactive = the rest.

Test in all cases: NCI-60 one-dose screen, 48 h (100 = growth as untreated, 0 = no growth, -100 = all killed)
What all share (settings): 10 µM unless noted

For assay [1], the system named is SR leukemia.
The test system of assay [2] is RPMI-8226 leukemia.
Assay [3] has as its system OVCAR-8 ovarian.
For assay [4], the system named is OVCAR-5 ovarian.
The subject of assay [5] is OVCAR-4 ovarian.
Assay [6] relates to SK-OV-3 ovarian.
Assay [7] has as its system IGROV1 ovarian.
The test system of assay [8] is OVCAR-3 ovarian.
The test system of assay [9] is HS 578T breast.
In assay [10] the test system is NCI/ADR-RES ovarian.
Assay [11] deals with T-47D breast.
The subject of assay [12] is BT-549 breast.
The subject of assay [13] is MDA-MB-435 melanoma.
Assay [14] concerns SW-620 colon.
Assay [15] deals with MCF7 breast.
Assay [16] has as its system HCT-116 colon.
Assay [17] concerns HCC-2998 colon.
The subject of assay [18] is KM12 colon.

As to `O=C(CSc1nc(-c2ccccc2)cn1-c1ccc(Cl)cc1)c1ccc([N+](=O)[O-])cc1`, the growth in assay [1] is 72.2%; in [2], 80.4%; in assay [3], 94.1%; in [4] it was 95.4%; in [5], 92.8%; in assay [6] it was 96.6%. Also, the growth in assay [7] was 96.5%; in assay [8] it was 78.8%; in assay [9], 62.8%; in [10], 91.2%; in assay [11] it was 71.3%; in assay [12] it was 86.8%. Further, the growth is 83.5% in assay [13]; 73.8% in assay [14]; 76.1% in assay [15]; 66.9% in [16]; 99.6% in [17]; 82.6% in assay [18].
As to `CCN1CCN(c2cc(C(=O)Nc3cccc(Nc4ccc5c(OC)cccc5n4)c3)cc(C(F)(F)F)c2)CC1`, the growth in [1] is -3.44% (active); in [2], 7.08% (active); in assay [3], 21.1%; in assay [4], 54.8%; in assay [5], 26.9%; in [6] it was 54%. In addition, the growth in assay [7] is 12.8%; in assay [8], 33%; in assay [9] it was 34%; in assay [10], 9.7% (active); in assay [11], 11%; in assay [12], 69.6%. In addition, the growth in [13] was 1.29% (active); in [14] it was 3.22% (active); in assay [15], -45.3% (active); in assay [16], 24.3%; in assay [17] it was -53.3% (active); in assay [18] it was -10.3% (active).
On to `CCN(CC)CCCC(Nc1c2ccc(Cl)cc2nc2ccc(OC)cc12)c1ccncc1` (centres undefined), for which the growth was -6.47% (active) in assay [1]; 74.3% in assay [2]; 58.4% in [3]; 96.6% in assay [4]; 68.5% in assay [5]; 97.6% in assay [6]. For the same compound, the growth in assay [7] is 75.7%; in assay [8], 95.6%; in [9], 97.5%; in assay [10], 81.4%; in assay [11], 113%; in [12] it was 94.6%. Besides, the growth in assay [13] was 93%; in [14], 61.9%; in [15], 61.2%; in assay [16] it was 60.8%; in [17] it was 71%; in [18] it was 69.1%.
`CCCNNC(=O)c1ccc(CNC(=O)/C=C/c2ccccc2)cc1`: the growth in assay [1] was 30.8% [2.5 µM]; in assay [2], 18.9% [2.5 µM]; in assay [3], 20.7% [2.5 µM]; in [4], 18.1% [2.5 µM]; in [5], 63.2% [2.5 µM]; in assay [6] it was 8.72% [2.5 µM] (active). In addition, the growth in assay [7] was 30.5% [2.5 µM]; in assay [8], 47.6% [2.5 µM]; in assay [9], 47.3% [2.5 µM]; in assay [10] it was 21% [2.5 µM]; in assay [11] it was 0.925% [2.5 µM] (active); in assay [12], 77.2% [2.5 µM]. Further, the growth in [13] is 31.8% [2.5 µM]; in assay [14] it was 22.9% [2.5 µM]; in assay [15], 30.6% [2.5 µM]; in assay [16] it was 1.27% [2.5 µM] (active); in [17], 34.2% [2.5 µM]; in [18], 47.1% [2.5 µM].
Consider `CC(C)(C)n1cc(-c2ccnc(NCCNS(=O)(=O)c3ccc(Br)cc3)c2)c(-c2cccc(O)c2)n1`, for which the growth in [1] is -10.5% (active); in assay [2] it was 3.61% (active); in assay [3], 35.7%; in assay [4], 47.5%; in assay [5], 42.8%; in [6], 53.2%. For the same compound, the growth is 40.4% in [7]; 38.6% in [8]; 16.8% in [9]; 33% in assay [10]; 8.09% (active) in [11]; 30.8% in assay [12]. Moreover, the growth in assay [13] was 28.1%; in [14] it was 5.53% (active); in assay [15] it was 8.18% (active); in [16], 19.7%; in assay [17], -17.5% (active); in [18], 17.3%.
On to `CCN1CCN(C(=O)[C@]23CC[C@@H](C)[C@H](C)[C@@H]2C2=CC[C@@H]4[C@@]5(C)C/C(=C/c6ccncc6)C(=O)C(C)(C)[C@@H]5CC[C@@]4(C)[C@]2(C)CC3)CC1`, for which the growth in assay [1] is -12.8% (active); in assay [2], -29.5% (active); in assay [3], 37.4%; in assay [4], 34.2%; in assay [5], 29.8%; in assay [6], 70.2%. In addition, the growth was 29.8% in assay [7]; 11.2% in assay [8]; 7.21% (active) in assay [9]; 27.4% in [10]; 27.1% in assay [11]; 52.2% in assay [12]. The growth in [13] was -51.1% (active); in [14], -22.6% (active); in [15], 4.97% (active); in [16], -51.9% (active); in [17], -28.9% (active); in [18], 5.49% (active).
`COc1ccc(CNc2c3ccccc3nc3ccccc23)cc1OC`: the growth in assay [1] was 8.57% (active); in assay [2], 0.62% (active); in assay [3], 23.9%; in assay [4], 27.5%; in assay [5], 21.4%; in assay [6], 41.2%. Besides, the growth in assay [7] is 10.9%; in assay [8], 43.7%; in assay [9] it was 37.2%; in assay [10], 19.3%; in [11], 25.8%; in [12], 42.1%. Besides, the growth in assay [13] is 29.4%; in [14], 16%; in assay [15], 0.674% (active); in assay [16], 12.2%; in assay [17], 30.1%; in [18] it was 31.6%.
For `CC(C)(C)c1ccc(C(=O)Nc2sc3c(c2C#N)CCC(=O)C3)cc1`, the growth in [1] was 4.39% (active); in assay [2] it was -8.65% (active); in assay [3], 16.6%; in assay [4], 21%; in assay [5], -73.8% (active); in [6], 57.4%. Also, the growth is 25.8% in [7]; -29.6% (active) in [8]; 30.5% in [9]; 9.31% (active) in assay [10]; -31.8% (active) in assay [11]; -11.7% (active) in assay [12]. Also, the growth in assay [13] is 6.81% (active); in assay [14], -51% (active); in assay [15], 8.36% (active); in assay [16], 2.24% (active); in [17], 48.1%; in [18], 12%.
